PubChem BioAssay AID1578 (Sanford-Burnham Center for Chemical Genomics, 2009)
The campaign covered roughly 290,000 compounds. About 3,000 (1%) were called active. No stated cut-off is given here; in the data, active means inhibition mostly above about 36% (no sharp cut-off); inactive means mostly below about 34%. The entries come from a sample that favours actives as a whole.

experiment: NOD1 signaling inhibitors, primary screen, cell-based, luminescence, uHTS (AID 1578); settings: NOD1-driven NF-kB luciferase reporter cells, at 4 µM, active compounds read high;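 further: HEK-293T reporter cells stimulated with the NOD1 agonist gamma-tri-DAP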

Compound	inhibition
CN(C)Cc1ccc(CNC(=O)COc2ccc3ccccc3c2)cc1	-35.8% (inactive)
O=C(Oc1c(Cl)cc(Cl)c2cccnc12)c1cccc([N+](=O)[O-])c1	105% (active)
COc1ccc(/C(N)=N/OC(=O)CC2CCCCC2)cc1OC	-10.9% (inactive)
COC(=O)Nc1nc(-c2ccc(F)cc2)c(C)s1	-56.3% (inactive)
O=C(/C=C/c1cccc(C(F)(F)F)c1)Nc1cccc(C(F)(F)F)c1	75.5% (active)
CCOC(=O)C1CCCN(C(=O)CCCn2nnnc2CN2CCOCC2)C1 (centres undefined)	45% (active)
COc1ccc(/C=C/C(=O)c2ccc(NC3=NCCCS3)cc2)cc1OC	44.3% (active)
Clc1ccc(CSc2ncccn2)cc1	-34.4% (inactive)
CCO[C@H]1OC(C(=O)N2CCN(C)CC2)=C[C@@H](C)[C@@H]1CCCO	-35.3% (inactive)
N#C/C(=C(/O)c1ccccc1F)c1nc2cc(C(F)(F)F)ccc2s1	-28.9% (inactive)
COc1ccc(C(CC(=O)c2ccccc2)CC(=O)c2ccccc2)cc1OC	-7.4% (inactive)
Cc1ccc(S(=O)(=O)CNC(=O)c2ccccc2)cc1	-6.8% (inactive)
CCc1ccc(CNC(=O)CCS(=O)(=O)Cc2ccccc2F)cc1	3.9% (inactive)
C(=N\Nc1nc2ccccc2[nH]1)/c1c[nH]c2ccccc12	34.5% (inactive)
O=C1NC(=S)N/C1=C\c1cccnc1	33.9% (active)
CC1CN(CCc2ccccc2)c2nc3c(c(=O)n(C)c(=O)n3C)n2C1 (centres undefined)	-12.5% (inactive)
O=C(/C=C/c1ccccc1)Nc1cccc(C(=O)O)c1	96.6% (active)
O=c1oc2ccccc2cc1-c1ccc(O)cc1	54.1% (inactive)
CC(c1ccccc1)N1CCn2c(nc3cc(NC(=O)c4cccs4)ccc32)C1 (centres undefined)	0.3% (inactive)
COc1ccc(C(C(=O)NC2CCCCC2)N(C(=O)c2ccco2)c2ccccc2C(C)=O)cc1OC (centres undefined)	-17.6% (inactive)
O=C(N/N=C/c1ccoc1)c1ccccc1	20.3% (inactive)
O=C(O)Cc1ccc(O)c(O)c1	-0.7% (inactive)

Compound	inhibition
COc1ccc(NC2=NC(=S)N(c3ccccc3C)C23CCCCC3)cc1	-2.5% (inactive)
CN(C)S(=O)(=O)c1ccc(Cl)c(NC(=O)COC(=O)CN2C(=O)C3CCCCC3C2=O)c1 (centres undefined)	-45.6% (inactive)
COc1ccc(OC)c(C(=O)NC2CC(C)(C)Cc3c2cnn3-c2ccccc2)c1 (centres undefined)	53.9% (active)
COc1ccc(CN2CCN(C(=O)CCC(=O)Nc3nnc(C4CCCCC4)s3)CC2)cc1F	26.9% (inactive)
CC1CCN(CC(=O)n2c3c(c4ccccc42)CCCC3)CC1	7.8% (inactive)
CC(=O)Nc1ccc(Nc2nc(-c3sc(NC(C)=O)nc3C)cs2)cc1	32.9% (inactive)
COc1ccccc1/C=C/c1ccc2cccc(O)c2n1	-8.4% (inactive)
COc1ccc(/C=C2\Sc3ccc(C(=O)NCc4cccnc4)cc3N(C)C2=O)cc1OC	42.3% (active)
COc1ccc2c(c1)c1nc3n(c(=O)c1n2CC(=O)Nc1ccccc1)CCS3	-17.5% (inactive)
COc1ccc(NC(=O)Nc2c(C)noc2-c2ccccc2)cc1	-7.5% (inactive)
O=C(COc1ccccc1)Nc1nc(-c2ccc(S(=O)(=O)N3CCOCC3)cc2)cs1	3.4% (inactive)
CCOc1ccc(N2CC(C(=O)Nc3nnc(C4CCCCC4)s3)CC2=O)cc1 (centres undefined)	-28.2% (inactive)
COc1ccc(Cl)cc1NC(=S)NCCc1c[nH]c2ccccc12	-12.7% (inactive)
COc1cc(/C=C(/Sc2nnc(-c3ccc(F)cc3)o2)C(=O)O)ccc1OC(F)F	-21.8% (inactive)
Cc1cc(NC(=O)Nc2cccc(C(F)(F)F)c2)no1	-7.7% (inactive)
Cc1cc(=O)[nH]c(SCC(=O)Nc2ccc(F)cc2)c1C#N	-21.3% (inactive)
COc1ccccc1CN(Cc1nc2ccccc2c(=O)[nH]1)S(=O)(=O)c1ccc(C)cc1	-16.5% (inactive)
CCOc1cc(C(c2c(C)[nH][nH]c2=O)c2c(C)[nH][nH]c2=O)cc(Cl)c1O	7.7% (inactive)
O=C(CCl)Nc1cc2[nH]c(=O)[nH]c2cc1Br	72.1% (active)
COc1cc(C2c3[nH]c4ccccc4c3C[C@@H]3C(=O)N(Cc4ccco4)CC(=O)N23)cc(OC)c1OC (some centres undefined)	-4.3% (inactive)
CCOC(=O)c1c(/N=C/c2ccccc2O)sc2c1CCC2	8.8% (inactive)
[O-][n+]1cccc2c(Br)cc(Br)c(O)c21	86% (active)

Compound	inhibition
O=C(O)/C=C/c1ccc(-n2ccnc2)cc1	1.1% (inactive)
CCCCCn1c(C)c2c(OCC)cccc(=O)c2c1C	-1% (inactive)
CCCc1nnc(NC(=O)C23CC4CC(CC(C4)C2)C3)s1	0.1% (inactive)
COCCN=c1scc(-c2ccc3c(c2)NC(=O)CO3)n1/N=C(\C)c1ccc(O)cc1	-6.7% (inactive)
O=C1CCC(c2ccccc2)N1C(=O)c1cccnc1 (centres undefined)	-12.6% (inactive)
CNC(=S)NCCc1ccc(OC)c(OC)c1	24.7% (inactive)
COc1ccc(-c2csc(/C(C#N)=C\c3ccc(OC)c([N+](=O)[O-])c3)n2)cc1	-19.7% (inactive)
CC(=C/c1ccc(C(C)C)cc1)/C=N/NC(=O)CSc1ccccn1	-42.7% (inactive)
CC1c2ccccc2SC(CCCN(C)C)c2ccccc21 (centres undefined)	59.5% (active)
Cc1ccc(C(=O)/C=C/c2cc(Br)cc(Br)c2O)o1	89.5% (active)
O=C1ON=C(c2ccccc2)/C1=C/c1ccc(-c2ccccc2[N+](=O)[O-])o1	46.2% (inactive)
CC1=NN(Cc2ccccc2)C(=O)C1C(c1ccncc1)C(C#N)C#N (centres undefined)	5.2% (inactive)
Cc1onc(-c2ccccc2)c1C(=O)c1c[nH]c(C(=O)NCCCN2CCOCC2)c1	-7.9% (inactive)
Cc1ccc(N(Cc2cc3ccc(C)cc3[nH]c2=O)C(=O)c2ccco2)cc1	-4% (inactive)
COc1ccc(C(=O)Nc2cc(-c3nn4c(C)nnc4s3)ccc2C)cc1	-18.2% (inactive)
C/C(=N\NC(=O)c1ccccc1NC(=O)c1ccc(Cl)cc1)c1ccncc1	60.4% (active)
C/C(=N\N(c1ccccc1)c1ccccc1)c1ccco1	-19.4% (inactive)
Oc1ccc(-c2nc3ccccc3s2)cc1	-6.1% (inactive)
O=C(Cc1ccc(Cl)cc1Cl)Nc1ccncc1	42.8% (inactive)
CC(=O)Oc1ccc(/C=C(\NC(=O)c2ccco2)C(=O)Nc2ccc(C(C)=O)cc2)cc1	-31.3% (inactive)
